Test results taken from PubChem BioAssay AID1159580 (chemical genetic matrix, 2015).
Screen size: about 5,500 compounds; about 2,000 (36%) were called active. Inconclusive results (about 18%) are left out. Cut-off read from the data, not from the text of the source: active = normalized growth mostly below about 0.91 (no sharp cut-off); inconclusive = no clear call, values can overlap the other calls; inactive = mostly above about 0.92. The list shows a part of the results.

Assay: chemical genetic growth profiling, strain panel (AID 1159580);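 note: tested at 20 µM; growth read once vehicle control cultures reached saturation at 30 °C; 1 = growth at the plate median or of vehicle wells; lower values mean less growth of the strain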
Conditions: growth OD

Measured: normalized growth

Nc1ncnc2c1ncn2[C@@H]1O[C@H](CO)[C@@H](O)[C@@H]1O
inactive: S. cerevisiae deletion strains, locus YJR075W, strain HOC1, hits give low values 1.02 | S. cerevisiae deletion strains, locus YKL009W, strain mrt4, hits give low values 1.08 | S. cerevisiae deletion strains, locus YKL068W, hits give low values 1.01 | S. cerevisiae deletion strains, locus YKL085W, strain MDH1 (second series), hits give low values 1 | S. cerevisiae deletion strains, locus YKL085W, strain MDH1, hits give low values 1 | S. cerevisiae deletion strains, locus YKL160W, strain elf1, hits give low values 1 | S. cerevisiae deletion strains, locus YKL190W, strain CNB1, hits give low values 0.996 | S. cerevisiae deletion strains, locus YKR001C, strain vps1, hits give low values 1.04 | S. cerevisiae deletion strains, locus YKR026C, strain gcn3, hits give low values 1.01 | S. cerevisiae deletion strains, locus YKR091W, strain srl3, hits give low values 1.01 | S. cerevisiae deletion strains, locus YLL001W, strain dnm1, hits give low values 1.02 | S. cerevisiae deletion strains, locus YLL026W, hits give low values 1 | S. cerevisiae deletion strains, locus YLL041C, strain sdh2, hits give low values 1.01 | S. cerevisiae deletion strains, locus YLR027C, strain aat2, hits give low values 1.01 | S. cerevisiae deletion strains, locus YLR039C, strain RIC1, hits give low values 1.02 | S. cerevisiae deletion strains, locus YLR058C, strain SHM2, hits give low values 1.01 | S. cerevisiae deletion strains, locus YLR102C, strain apc9, hits give low values 1.02 | S. cerevisiae deletion strains, locus YLR113W, strain HOG1, hits give low values 1 | S. cerevisiae deletion strains, locus YLR221C, strain rsa3, hits give low values 1.01 | S. cerevisiae deletion strains, locus YLR258W, strain gsy2, hits give low values 1.01 | S. cerevisiae deletion strains, locus YLR262C, strain YPT6 (second series), hits give low values 1.03 | S. cerevisiae deletion strains, locus YLR262C, strain YPT6, hits give low values 1.03 | S. cerevisiae deletion strains, locus YLR268W, strain sec22, hits give low values 1.04 | S. cerevisiae deletion strains, locus YLR320W, strain mms22, hits give low values 1 | S. cerevisiae deletion strains, locus YLR330W, strain CHS5, hits give low values 1.01 | S. cerevisiae deletion strains, locus YLR342W, strain FKS1 (second series), hits give low values 0.989 | S. cerevisiae deletion strains, locus YLR342W, strain FKS1, hits give low values 1.01 | S. cerevisiae deletion strains, locus YLR357W, strain rsc2, hits give low values 1.04 | S. cerevisiae deletion strains, locus YLR370C, strain arc18, hits give low values 1.02 | S. cerevisiae deletion strains, locus YLR371W, strain rom2, hits give low values 1.02 | S. cerevisiae deletion strains, locus YLR384C, strain iki3, hits give low values 1.01 | S. cerevisiae deletion strains, locus YLR418C, strain cdc73, hits give low values 1.05 | S. cerevisiae deletion strains, locus YML016C, strain PPZ1, hits give low values 1.01 | S. cerevisiae deletion strains, locus YML032C, strain rad52, hits give low values 1.03 | S. cerevisiae deletion strains, locus YML120C, strain ndi1, hits give low values 1.01 | S. cerevisiae deletion strains, locus YML124C, strain tub3, hits give low values 1.03 | S. cerevisiae deletion strains, locus YMR058W, strain fet3, hits give low values 1.02 | S. cerevisiae deletion strains, locus YMR078C, strain ctf18, hits give low values 1.03 | S. cerevisiae deletion strains, locus YMR125W, strain sto1, hits give low values 1.01 | S. cerevisiae deletion strains, locus YMR129W, hits give low values 1.01 | S. cerevisiae deletion strains, locus YMR205C, strain PFK2, hits give low values 1.03 | S. cerevisiae deletion strains, locus YMR223W, strain ubp8, hits give low values 1.03 | S. cerevisiae deletion strains, locus YMR231W, strain pep5, hits give low values 1.01 | S. cerevisiae deletion strains, locus YMR263W, strain SAP30, hits give low values 1.01 | S. cerevisiae deletion strains, locus YMR307W, strain GAS1, hits give low values 1.01 | S. cerevisiae deletion strains, locus YNL067W, strain RPL9B, hits give low values 1.01 | S. cerevisiae deletion strains, locus YNL071W, strain lat1, hits give low values 1.02 | S. cerevisiae deletion strains, locus YNL128W, strain TEP1, hits give low values 1.02 | S. cerevisiae deletion strains, locus YNL153C, strain GIM3, hits give low values 1.01 | S. cerevisiae deletion strains, locus YNL183C, strain NPR1, hits give low values 0.952 | S. cerevisiae deletion strains, locus YNL209W, strain ssb2, hits give low values 1.01 | S. cerevisiae deletion strains, locus YNL233W, strain BNI4, hits give low values 1.02 | S. cerevisiae deletion strains, locus YNL248C, strain rpa49, hits give low values 1.01 | S. cerevisiae deletion strains, locus YNL250W, strain rad50, hits give low values 1.03 | S. cerevisiae deletion strains, locus YNL271C, strain bni1, hits give low values 1.03 | S. cerevisiae deletion strains, locus YNL298W, strain CLA4, hits give low values 1.02 | S. cerevisiae deletion strains, locus YNL307C, strain MCK1, hits give low values 1.03 | S. cerevisiae deletion strains, locus YNL322C, strain KRE1 (second series), hits give low values 1.02 | S. cerevisiae deletion strains, locus YNL322C, strain KRE1, hits give low values 1.01 | S. cerevisiae deletion strains, locus YNR049C, strain mso1, hits give low values 1.02 | S. cerevisiae deletion strains, locus YNR052C, strain pop2, hits give low values 1.03 | S. cerevisiae deletion strains, locus YOL006C, strain TOP1, hits give low values 1.06 | S. cerevisiae deletion strains, locus YOL012C, strain htz1 1.2 | S. cerevisiae deletion strains, locus YOL147C, strain pex11, hits give low values 1.03 | S. cerevisiae deletion strains, locus YOR001W, strain rrp6, hits give low values 1.02 | S. cerevisiae deletion strains, locus YOR061W, strain CKA2, hits give low values 1.02 | S. cerevisiae deletion strains, locus YOR069W, strain VPS5, hits give low values 1 | S. cerevisiae deletion strains, locus YOR070C, strain gyp1, hits give low values 1.02 | S. cerevisiae deletion strains, locus YOR080W, strain dia2, hits give low values 1 | S. cerevisiae deletion strains, locus YOR083W, strain WHI5, hits give low values 1.01 | S. cerevisiae deletion strains, locus YOR106W, strain vam3, hits give low values 1.01 | S. cerevisiae deletion strains, locus YOR136W, strain idh2, hits give low values 1.03 | S. cerevisiae deletion strains, locus YOR144C, strain elg1, hits give low values 1.03 | S. cerevisiae deletion strains, locus YOR184W, strain ser1, hits give low values 1.05 | S. cerevisiae deletion strains, locus YOR231W, strain MKK1, hits give low values 0.981 | S. cerevisiae deletion strains, locus YOR265W, strain rbl2, hits give low values 1 | S. cerevisiae deletion strains, locus YOR270C, strain vph1, hits give low values 1.06 | S. cerevisiae deletion strains, locus YOR290C, strain snf2, hits give low values 1.03 | S. cerevisiae deletion strains, locus YOR316C, strain cot1, hits give low values 1.03 | S. cerevisiae deletion strains, locus YPL051W, strain arl3, hits give low values 1.01 | S. cerevisiae deletion strains, locus YPL055C, strain LGE1, hits give low values 1.04 | S. cerevisiae deletion strains, locus YPL078C, strain atp4, hits give low values 1.02 | S. cerevisiae deletion strains, locus YPL106C, strain sse1, hits give low values 1.02 | S. cerevisiae deletion strains, locus YPL240C, strain hsp82, hits give low values 1.03 | S. cerevisiae deletion strains, locus YPL241C, strain CIN2, hits give low values 1 | S. cerevisiae deletion strains, locus YPL256C, strain CLN2, hits give low values 0.963 | S. cerevisiae deletion strains, locus YPR119W, strain clb2, hits give low values 1.03 | S. cerevisiae deletion strains, locus YPR141C, strain kar3, hits give low values 1.03 | S. cerevisiae deletion strains, locus YPR163C, strain tif3, hits give low values 1.04 | S. cerevisiae deletion strains, locus YPR167C, strain met16, hits give low values 1.03 | S. cerevisiae deletion strains, strain wtn01, hits give low values 1.02 | S. cerevisiae strains, strain wild type, hits give low values 1.01
